Laboratory results reported in PubChem BioAssay AID1159580 (chemical genetic matrix, 2015).
Out of some 5,500 compounds screened, about 2,000 (36%) were called active. Inconclusive results (about 18%) are left out. Rule as the data show it: active = normalized growth mostly below about 0.91 (no sharp cut-off); inconclusive = no clear call, values can overlap the other calls; inactive = mostly above about 0.92. The list shows a part of the results.

Assay: chemical genetic growth profiling, strain panel (AID 1159580);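 also: tested at 20 µM; growth read once vehicle control cultures reached saturation at 30 °C; 1 = growth at the plate median or of vehicle wells; lower values mean less growth of the strain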
Conditions: growth OD

Measured: normalized growth

C1CNCCN1
inactive: S. cerevisiae deletion strains, locus YJR066W, strain TOR1, hits give low values 0.957 | S. cerevisiae deletion strains, locus YJR075W, strain HOC1, hits give low values 1.02 | S. cerevisiae deletion strains, locus YKL009W, strain mrt4, hits give low values 0.989 | S. cerevisiae deletion strains, locus YKL068W, hits give low values 0.999 | S. cerevisiae deletion strains, locus YKL085W, strain MDH1 (second series), hits give low values 1.01 | S. cerevisiae deletion strains, locus YKL085W, strain MDH1, hits give low values 1.01 | S. cerevisiae deletion strains, locus YKL160W, strain elf1, hits give low values 1.02 | S. cerevisiae deletion strains, locus YKL190W, strain CNB1, hits give low values 1 | S. cerevisiae deletion strains, locus YKR001C, strain vps1, hits give low values 1 | S. cerevisiae deletion strains, locus YKR026C, strain gcn3, hits give low values 1.01 | S. cerevisiae deletion strains, locus YKR091W, strain srl3, hits give low values 1.01 | S. cerevisiae deletion strains, locus YLL001W, strain dnm1, hits give low values 1.02 | S. cerevisiae deletion strains, locus YLL026W, hits give low values 1.01 | S. cerevisiae deletion strains, locus YLL041C, strain sdh2, hits give low values 1.02 | S. cerevisiae deletion strains, locus YLR027C, strain aat2, hits give low values 1.01 | S. cerevisiae deletion strains, locus YLR039C, strain RIC1, hits give low values 1.01 | S. cerevisiae deletion strains, locus YLR058C, strain SHM2, hits give low values 1.01 | S. cerevisiae deletion strains, locus YLR102C, strain apc9, hits give low values 0.994 | S. cerevisiae deletion strains, locus YLR113W, strain HOG1, hits give low values 1.02 | S. cerevisiae deletion strains, locus YLR221C, strain rsa3, hits give low values 1.01 | S. cerevisiae deletion strains, locus YLR258W, strain gsy2, hits give low values 1.01 | S. cerevisiae deletion strains, locus YLR262C, strain YPT6 (second series), hits give low values 1.03 | S. cerevisiae deletion strains, locus YLR262C, strain YPT6, hits give low values 1.02 | S. cerevisiae deletion strains, locus YLR268W, strain sec22, hits give low values 0.987 | S. cerevisiae deletion strains, locus YLR320W, strain mms22, hits give low values 1.02 | S. cerevisiae deletion strains, locus YLR330W, strain CHS5, hits give low values 1.01 | S. cerevisiae deletion strains, locus YLR342W, strain FKS1 (second series), hits give low values 1.02 | S. cerevisiae deletion strains, locus YLR342W, strain FKS1, hits give low values 1.02 | S. cerevisiae deletion strains, locus YLR357W, strain rsc2, hits give low values 1.02 | S. cerevisiae deletion strains, locus YLR370C, strain arc18, hits give low values 1.02 | S. cerevisiae deletion strains, locus YLR371W, strain rom2, hits give low values 0.997 | S. cerevisiae deletion strains, locus YLR384C, strain iki3, hits give low values 1.01 | S. cerevisiae deletion strains, locus YLR418C, strain cdc73, hits give low values 0.994 | S. cerevisiae deletion strains, locus YML016C, strain PPZ1, hits give low values 1.02 | S. cerevisiae deletion strains, locus YML032C, strain rad52, hits give low values 0.989 | S. cerevisiae deletion strains, locus YML120C, strain ndi1, hits give low values 1 | S. cerevisiae deletion strains, locus YML124C, strain tub3, hits give low values 0.999 | S. cerevisiae deletion strains, locus YMR058W, strain fet3, hits give low values 1.02 | S. cerevisiae deletion strains, locus YMR078C, strain ctf18, hits give low values 1 | S. cerevisiae deletion strains, locus YMR125W, strain sto1, hits give low values 1.03 | S. cerevisiae deletion strains, locus YMR129W, hits give low values 1.01 | S. cerevisiae deletion strains, locus YMR205C, strain PFK2, hits give low values 1.03 | S. cerevisiae deletion strains, locus YMR223W, strain ubp8, hits give low values 0.987 | S. cerevisiae deletion strains, locus YMR231W, strain pep5, hits give low values 1.02 | S. cerevisiae deletion strains, locus YMR263W, strain SAP30, hits give low values 1.01 | S. cerevisiae deletion strains, locus YMR307W, strain GAS1, hits give low values 1.04 | S. cerevisiae deletion strains, locus YNL067W, strain RPL9B, hits give low values 1.02 | S. cerevisiae deletion strains, locus YNL071W, strain lat1, hits give low values 1.01 | S. cerevisiae deletion strains, locus YNL128W, strain TEP1, hits give low values 1.01 | S. cerevisiae deletion strains, locus YNL153C, strain GIM3, hits give low values 1.02 | S. cerevisiae deletion strains, locus YNL183C, strain NPR1, hits give low values 0.975 | S. cerevisiae deletion strains, locus YNL209W, strain ssb2, hits give low values 1.02 | S. cerevisiae deletion strains, locus YNL233W, strain BNI4, hits give low values 1.01 | S. cerevisiae deletion strains, locus YNL248C, strain rpa49, hits give low values 1.01 | S. cerevisiae deletion strains, locus YNL250W, strain rad50, hits give low values 0.993 | S. cerevisiae deletion strains, locus YNL271C, strain bni1, hits give low values 1 | S. cerevisiae deletion strains, locus YNL298W, strain CLA4, hits give low values 0.985 | S. cerevisiae deletion strains, locus YNL307C, strain MCK1, hits give low values 0.996 | S. cerevisiae deletion strains, locus YNL322C, strain KRE1 (second series), hits give low values 1.02 | S. cerevisiae deletion strains, locus YNL322C, strain KRE1, hits give low values 1.01 | S. cerevisiae deletion strains, locus YNR049C, strain mso1, hits give low values 1.01 | S. cerevisiae deletion strains, locus YNR052C, strain pop2, hits give low values 1.01 | S. cerevisiae deletion strains, locus YOL006C, strain TOP1, hits give low values 1.06 | S. cerevisiae deletion strains, locus YOL012C, strain htz1 1.02 | S. cerevisiae deletion strains, locus YOL147C, strain pex11, hits give low values 0.985 | S. cerevisiae deletion strains, locus YOR001W, strain rrp6, hits give low values 1.01 | S. cerevisiae deletion strains, locus YOR061W, strain CKA2, hits give low values 1.01 | S. cerevisiae deletion strains, locus YOR069W, strain VPS5, hits give low values 1 | S. cerevisiae deletion strains, locus YOR070C, strain gyp1, hits give low values 1.03 | S. cerevisiae deletion strains, locus YOR080W, strain dia2, hits give low values 1.02 | S. cerevisiae deletion strains, locus YOR083W, strain WHI5, hits give low values 1.02 | S. cerevisiae deletion strains, locus YOR106W, strain vam3, hits give low values 1.02 | S. cerevisiae deletion strains, locus YOR136W, strain idh2, hits give low values 0.99 | S. cerevisiae deletion strains, locus YOR144C, strain elg1, hits give low values 1 | S. cerevisiae deletion strains, locus YOR184W, strain ser1, hits give low values 0.981 | S. cerevisiae deletion strains, locus YOR231W, strain MKK1, hits give low values 1.01 | S. cerevisiae deletion strains, locus YOR265W, strain rbl2, hits give low values 1.01 | S. cerevisiae deletion strains, locus YOR270C, strain vph1, hits give low values 1.01 | S. cerevisiae deletion strains, locus YOR290C, strain snf2, hits give low values 0.996 | S. cerevisiae deletion strains, locus YOR316C, strain cot1, hits give low values 0.997 | S. cerevisiae deletion strains, locus YPL051W, strain arl3, hits give low values 1.01 | S. cerevisiae deletion strains, locus YPL055C, strain LGE1, hits give low values 1.03 | S. cerevisiae deletion strains, locus YPL078C, strain atp4, hits give low values 1.01 | S. cerevisiae deletion strains, locus YPL106C, strain sse1, hits give low values 1.01 | S. cerevisiae deletion strains, locus YPL240C, strain hsp82, hits give low values 1.03 | S. cerevisiae deletion strains, locus YPL256C, strain CLN2, hits give low values 0.996 | S. cerevisiae deletion strains, locus YPR119W, strain clb2, hits give low values 0.985 | S. cerevisiae deletion strains, locus YPR141C, strain kar3, hits give low values 0.992 | S. cerevisiae deletion strains, locus YPR163C, strain tif3, hits give low values 0.997 | S. cerevisiae deletion strains, locus YPR167C, strain met16, hits give low values 0.985 | S. cerevisiae deletion strains, strain wtn01, hits give low values 0.993 | S. cerevisiae strains, strain wild type, hits give low values 0.999
